Reference: PubChem BioAssay AID504834 (National Center for Advancing Translational Sciences (NCATS), 2011)
About 22,000 (6.9%) of roughly 320,000 compounds were called active. About 27% were inconclusive and are not listed. Calls come from the whole dose curve; as a rule, active = well fitted inhibition curve with a large enough effect; inconclusive = small, poorly fitted or top-dose-only effect, or another doubt; inactive = no such curve, though single readings can be large or run the other way. Shown is part of a subset that was picked to be rich in actives. A call without a number means that no potency is given here.
Potency is the fitted concentration of half-maximal effect.

Test: Primary qHTS for delayed death inhibitors of the malarial parasite plastid, 96 hour incubation
Conditions: P. falciparum luciferase reporter growth; series mostly up to 28.7 µM
Outline: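 Infected RBCs, 2% Hct / 0.05% parasitemia final; luciferase-reporter P. falciparum; cpd 96 h, 37 C, 5% CO2; luciferase detection reagent; luminescence.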
For `CC(C)NC(=O)N1CCN(c2ccncc2S(=O)(=O)N2CCCCC2)CC1`, the Potency was “inactive”. With `N#CCSc1nc2ccc(N3CCOCC3)cc2c(=O)n1CCc1ccccc1` the Potency was 13.1 µM (active). With `O=C(Nc1cccc(NC(=O)c2cccc(F)c2)c1)c1ccccc1` the Potency was “inactive”. For `NC(=O)N/N=C\c1cccs1`, the Potency was “inactive”. In the case of `O=C(C1CC(=O)N(C2CCCC2)C1)N1CCN(c2cccc(C(F)(F)F)c2)CC1` (stereo not drawn), the Potency is reported as “inactive”. With `COc1ccc(NC(=O)CCCNC(=O)Cn2cnc3sc4c(c3c2=O)CCCC4)cc1OC` the Potency was “inactive”. With `CCC(=O)Nc1nnc(S(=O)(=O)N2CCCc3ccccc32)s1` the Potency was “inactive”. In the case of `CCc1nnc(NC(=O)/C=C/c2ccc(C)o2)s1`, the Potency is reported as 10.4 µM (active). With `Cc1ccc(C)c(NS(=O)(=O)c2c(C)[nH]c(C)c2C(=O)N2CCCCC2)c1` the Potency was “inactive”. In the case of `COc1ccc(NC(=O)CNC(=O)Cn2ccc3ccccc3c2=O)c(OC)c1`, the Potency is reported as “inactive”. In the case of `O=C(NN1C(=O)C2CCCCC2C1=O)c1ccco1` (stereo not drawn), the Potency is reported as “inactive”. For `O=C(Nc1ccc(C(=O)N2CCCCC2)cc1)c1cccc([N+](=O)[O-])c1`, the Potency was “inactive”. With `CCOc1ccccc1Nc1ccc2nonc2c1[N+](=O)[O-]` the Potency was “inactive”. In the case of `Cc1cnc(C)c(N2CCN(C(=O)C3CCC(=O)N(CCc4cccc(F)c4)C3)CC2)n1` (stereo not drawn), the Potency is reported as 14.7 µM (active). In the case of `O=C(NC1CCCC1)C(c1ccc(Cl)cc1)N(C(=O)c1csnn1)C1CC1` (stereo not drawn), the Potency is reported as “inactive”. For `CC(C)C(NS(=O)(=O)c1cccs1)C(=O)Nc1nc(C(C)(C)C)cs1` (stereo not drawn), the Potency was 13.1 µM (active). For `CC(CCc1ccccc1)NC(=O)c1cnc(Cl)c(Cl)c1` (stereo not drawn), the Potency was “inactive”. In the case of `CCOc1ccc(S(=O)(=O)NCc2ccc3c(c2)OCO3)cc1C`, the Potency is reported as “inactive”. In the case of `CC(C)=CCC/C(C)=C/C(=O)O`, the Potency is reported as “inactive”. For `COCCN(C(=O)CCC(=O)Nc1nccs1)C(C(=O)NCCC(C)C)c1ccc(F)cc1` (stereo not drawn), the Potency was “inactive”. With `COc1cccc(C2=CC(=O)C[C@H](c3ccc(F)cc3)C2)c1OC` the Potency was “inactive”. In the case of `O=C(COc1nsnc1N1CCOCC1)Nc1ccccc1Cl`, the Potency is reported as “inactive”. With `CCN(CC(=O)Nc1c(F)cccc1F)C(=O)CN1c2cccc3cccc(c23)S1(=O)=O` the Potency was “inactive”. In the case of `Cc1cccc(NC(=O)CN2CCN(CC(=O)NCC3(N4CCCCC4)CCCCC3)CC2)c1C`, the Potency is reported as “inactive”. For `O=C(Nc1nnc(S(=O)(=O)N2CCOCC2)s1)c1cccc(Br)c1`, the Potency was “inactive”. For `NC(=O)Cc1ccc2c(c1)[nH]c1ccccc12`, the Potency was “inactive”. In the case of `COc1ccc(N2CCN(C(=O)c3cccs3)CC2)cc1`, the Potency is reported as 13.1 µM (active). In the case of `CN(Cc1ccccc1)C(=O)c1cccc(C(=O)N(C)Cc2ccccc2)c1`, the Potency is reported as 13.1 µM (active). With `CC1CC1C(=O)OCC(=O)Nc1cccc(F)c1` (stereo not drawn) the Potency was “inactive”. In the case of `Cc1c(S(=O)(=O)NCc2ccccc2)c(=O)n(C)c(=O)n1C`, the Potency is reported as “inactive”. In the case of `COc1ccc(-c2nn3c(-c4ccccc4)nnc3s2)cc1OC`, the Potency is reported as “inactive”. In the case of `CCOC(=O)c1cc2n(c1N)-c1ccccc1C2=O`, the Potency is reported as “inactive”. With `COc1ccc(Cl)cc1NC(=O)CN(C)C(=O)c1ccc2n[nH]nc2c1` the Potency was “inactive”. In the case of `O=c1[nH]c(-c2cccs2)nc2ccccc12`, the Potency is reported as “inactive”. For `Cc1cc(OCCN2CCCC2)cc(C(C)C)c1`, the Potency was 10.4 µM (active). In the case of `COc1cccc2c1OCC1COc3c(c(=O)n(C)c(=O)n3C)C21` (stereo not drawn), the Potency is reported as “inactive”. In the case of `Cc1ccc(CNC(=O)Cn2c(=O)c3sccc3n(Cc3cccc([N+](=O)[O-])c3)c2=O)cc1`, the Potency is reported as 8.28 µM (active). For `Cc1onc(-c2ccc(Cl)cc2)c1-c1ccnn1S(=O)(=O)c1ccc(Cl)cc1`, the Potency was 1.17 µM (active). With `COc1ccccc1C(=O)NC(CCSC)C(=O)N1CCN(C/C=C/c2ccccc2)CC1` (stereo not drawn) the Potency was 11.7 µM (active). For `Cc1cc(C)cc(OCC(=O)OCC(=O)NC2CCCC2)c1`, the Potency was “inactive”. In the case of `CS(=O)(=O)N(CC(=O)N1CCCC1)Cc1ccccc1`, the Potency is reported as “inactive”. In the case of `C=CCNC(=S)N/N=C/c1ccc(C)s1`, the Potency is reported as 4.65 µM (active). In the case of `Cc1ccc(-n2c(-c3ccc(Cl)cc3)n[nH]c2=S)cc1`, the Potency is reported as “inactive”. For `COc1ccc(C(C)=O)cc1COc1ccc(Cl)c(C)c1`, the Potency was “inactive”. In the case of `CCOCCCNC(=O)c1c[nH]c2cc(C)ccc2c1=O`, the Potency is reported as “inactive”. In the case of `Cc1ccc2[nH]cc(CCNC(=O)C3CCCCC3)c2c1`, the Potency is reported as “inactive”. In the case of `COc1cccc(OCc2nnc3n2N=C(c2ccccc2)C(CC(=O)O)S3)c1` (stereo not drawn), the Potency is reported as “inactive”. With `CCOc1ccc(S(=O)(=O)N2CCN(C(=S)NCC3CCCO3)CC2)cc1` (stereo not drawn) the Potency was 2.94 µM (active). In the case of `COC(=O)c1c(C)[nH]c(C(=O)NCCc2ccc(S(N)(=O)=O)cc2)c1C`, the Potency is reported as “inactive”. With `COc1ccc(Cl)cc1NC(=O)NCC1CCN(Cc2ccccc2F)CC1` the Potency was “inactive”. With `Cc1ccc(SCc2c(C(=O)N/N=C/c3cccnc3)nnn2-c2nonc2N)cc1` the Potency was “inactive”. For `O=C(O)c1ccccc1-c1ccccc1C(=O)NCCc1ccccc1`, the Potency was “inactive”. For `CCOC(=O)N1CCC(NC(=O)CCc2ccccc2)CC1`, the Potency was “inactive”. For `O=C(CSc1nc(=O)n2ccccc2n1)Nc1ccc2c(c1)OCCO2`, the Potency was “inactive”. With `O=C(NCc1cccc(Cl)c1)C1=CC=CN2CCS(=O)(=O)N=C12` the Potency was “inactive”. With `COc1ccc(C2C(C(=O)N3CCN(c4ccc(OC)cc4)CC3)c3ccccc3C(=O)N2C)cc1` (stereo not drawn) the Potency was “inactive”. With `CN(C)c1ccc(NC(=O)CN2C3CCCC2CC(NC(=O)c2ccccc2)C3)cc1` (stereo not drawn) the Potency was “inactive”. With `CCN1C(=O)c2cccc3c(S(=O)(=O)Nc4ccccc4O)ccc1c23` the Potency was “inactive”. For `O=C(O)/C=C/c1cn(-c2ccccc2)nc1-c1cccs1`, the Potency was “inactive”. In the case of `CCN1C(=O)C(=O)N(CC(=O)Nc2cc(C)ccc2C)C1=O`, the Potency is reported as “inactive”. In the case of `COc1cc(/C=N/N2CCN(c3ccccc3)CC2)ccc1OC(C)=O`, the Potency is reported as “inactive”. For `O=C(NCc1ccncc1)C(=O)NCc1ccco1`, the Potency was “inactive”. For `COc1ccc(C2CC(c3ccc(Cl)cc3Cl)Nc3nc(N)nn32)cc1OC` (stereo not drawn), the Potency was “inactive”. With `O=C(COC(=O)/C=C/c1ccc(OC(F)F)cc1)NC1CCCCC1` the Potency was “inactive”. With `C=CCn1c(N)c(C(=O)OCC(C)C)c2nc3ccccc3nc21` the Potency was “inactive”. With `C[C@H](NC(=O)C1CC(=O)N(c2ccc3c(c2)OCO3)C1)C(=O)NCc1ccco1` (stereo partly drawn) the Potency was “inactive”. In the case of `O=C(COC(=O)Cc1ccccc1F)NCCc1ccccc1`, the Potency is reported as “inactive”. In the case of `Cc1ccc2nc(-c3ccc(Br)cc3)cn2c1`, the Potency is reported as “inactive”. For `COc1ccccc1C(=O)NCC(=O)NCCSc1ccc(Br)cc1`, the Potency was “inactive”. With `CC(C)c1c(O)nc(SCCOc2ccc(Cl)cc2)[nH]c1=O` the Potency was “inactive”. For `Cc1nc(COc2cccc(Cl)c2)sc1C(=O)/C=C/N(C)C`, the Potency was “inactive”. With `NCC(=O)c1cccc2ccc[n+]([O-])c12` the Potency was “inactive”. For `Cc1ccc(S(=O)(=O)c2nc(NCCCn3ccnc3)sc2Cl)cc1`, the Potency was 6.57 µM (active). For `CC(C)Oc1cccc(C(=O)C2CCCN(C3CCOCC3)C2)c1` (stereo not drawn), the Potency was “inactive”. With `COc1ccc(CCN2C(=O)C3CC=C(C)CC3C2=O)cc1OC` (stereo not drawn) the Potency was “inactive”. For `O=C(O)Cn1c(Cc2ccccc2)nc2ccccc21`, the Potency was “inactive”. For `CN1CCN(C(=O)c2ccccc2NC(=O)COc2ccccc2Cl)CC1`, the Potency was “inactive”. In the case of `Cc1ccccc1-n1nc(C)c2cc(C(=O)NC3CC3)sc21`, the Potency is reported as 5.22 µM (active). For `COc1ccc(Cl)cc1C(=O)NNC(=S)NC1CCCC1`, the Potency was “inactive”. With `COc1ccc(-c2cc(C(F)(F)F)nc(NCc3cccnc3)n2)cc1` the Potency was 13.1 µM (active). In the case of `Cc1cccc(N2CCN(C(C)C(=O)N3CCc4ccccc43)CC2)c1C` (stereo not drawn), the Potency is reported as “inactive”. In the case of `COc1ccc(-c2cc(C(=O)NCCCn3ccnc3)no2)cc1`, the Potency is reported as 8.28 µM (active). With `CC1(C)O[C@@H]2[C@H](O1)[C@@H](COS(=O)(=O)O)O[C@H]2n1ccc(=O)[nH]c1=O` the Potency was “inactive”. With `COCCCNC(=O)[C@H]1N2C(=O)c3ccccc3C2SC1(C)C` (stereo partly drawn) the Potency was “inactive”. For `CN1CCC(CN)(N2CCN(c3ccccc3)CC2)CC1`, the Potency was 11.7 µM (active). In the case of `CCOc1ccc2nc(Cl)c(C3CC(c4ccccc4)=NN3C(=O)c3cccs3)cc2c1` (stereo not drawn), the Potency is reported as 8.28 µM (active). In the case of `O=C(N/N=C/c1ccccn1)c1cccc(NC(=O)c2ccc(Cl)cc2)c1`, the Potency is reported as “inactive”. For `CCOC(=O)c1cc(C(C)C)sc1NC(=O)COC(=O)c1nccnc1N`, the Potency was “inactive”. With `Cc1ccc(C)c(OCCC(=O)OCC(=O)N2CCN(c3ccccc3)CC2)c1` the Potency was “inactive”. In the case of `COc1ccccc1OC(=O)c1ccc(C)c(S(=O)(=O)N2CCOCC2)c1`, the Potency is reported as “inactive”. For `CCN1CCCC1CNC(=O)c1cc2cc(OC)c(OC)cc2[nH]1` (stereo not drawn), the Potency was “inactive”. In the case of `CC(C)Oc1ccc(CCc2n[nH]c(=S)n2Cc2ccccc2)cc1`, the Potency is reported as 2.08 µM (active). For `Cc1ccn(CCC(=O)N2c3ccccc3CC2C)n1` (stereo not drawn), the Potency was “inactive”. With `COc1ccc(CC(=O)N/N=C/c2cc([N+](=O)[O-])cc(Br)c2O)cc1` the Potency was “inactive”. With `CC1C(=O)N2CCCc3cc(S(=O)(=O)NCc4ccc(F)cc4)cc1c32` (stereo not drawn) the Potency was “inactive”. In the case of `COc1cccc(CCNC(=O)c2cccc(NC(=O)C3=C(C)OCCS3)c2)c1`, the Potency is reported as 11.7 µM (active). In the case of `CCc1noc(C)c1C(=O)Nc1nc2ccc(OC)cc2s1`, the Potency is reported as “inactive”. For `O=C1c2ccccc2NC(c2ccccc2O)N1NS(=O)(=O)c1ccccc1` (stereo not drawn), the Potency was “inactive”. For `CN(CC(=O)Nc1c(Cl)cccc1Cl)C(=O)CNC(=O)C1CCCCC1`, the Potency was “inactive”. For `CCCCNC(=O)N(O)C1N(/N=C/c2ccc(N(C)C)cc2)C(=S)SC1(C)C` (stereo not drawn), the Potency was “inactive”. In the case of `O=C1/C(=C/c2ccc3c(c2)OCO3)Oc2cc(OCC(=O)N3CC(O)C[C@H]3C(=O)O)ccc21` (stereo partly drawn), the Potency is reported as “inactive”. In the case of `O=C(NCC1(N2CCCCC2)CCCCC1)c1ccc(NS(=O)(=O)c2ccc(F)cc2)cc1`, the Potency is reported as 10.4 µM (active). In the case of `O=c1c2cc([N+](=O)[O-])ccc2nc2n1CCC2`, the Potency is reported as “inactive”.
